According to PubChem BioAssay (NCATS):
Inconclusive results are not listed. Calls of active or inactive are those of the source. Unless noted, calls follow the shape of the dose curve; as a rule, active = well fitted curve in the direction sought with a large enough effect; inconclusive = small, poorly fitted or top-dose-only effect, or another doubt; inactive = no such curve, though single readings can be large; an effect the other way counts as inactive or inconclusive.

How the values were obtained:
[1] = molecular target: Metallo-beta-lactamase type 2 (Klebsiella pneumoniae) (UniProt C7C422); assay: qHTS to identify inhibitors of the New Delhi Metallo-beta-lactamase (NDM): assay validation screen against the NCATS LOPAC Collection (AID 1794843);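 also: nitrocefin turnover by NDM-1 measured as 485 nm absorbance at plateau; series mostly up to about 38 µM; % is scaled to controls: 0 for no effect and ±100 for the full control effect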
Chain of Metallo-beta-lactamase type 2 (Klebsiella pneumoniae) (C7C422 whole entry, looked up): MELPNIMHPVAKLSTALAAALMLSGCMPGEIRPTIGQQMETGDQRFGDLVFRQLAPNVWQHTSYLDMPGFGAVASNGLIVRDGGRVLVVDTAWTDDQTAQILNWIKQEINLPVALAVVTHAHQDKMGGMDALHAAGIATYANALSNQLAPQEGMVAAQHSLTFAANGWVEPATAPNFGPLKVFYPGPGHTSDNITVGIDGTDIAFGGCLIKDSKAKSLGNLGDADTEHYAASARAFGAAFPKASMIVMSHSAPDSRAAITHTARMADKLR
From the text: Assay Submitter (PI): James Inglese Ph.D., Patricia Dranchak Ph.D., Mahesh Aitha Ph.D.
Assay Development and Screening Technology Laboratory (ADST)
National Center for Advancing Translational Sciences (NCATS), Rockville, MD
National Institute of Health (NIH), Bethesda, Maryland
The metallo-beta-lactamases (MBL) are a main antibiotic resistance mechanism evolved by bacteria. There is an urgent clinical need for MBL inhibitors to mitigate this growing threat. To support a machine-based learning study, qHTS has been used to experimentally test inhibitors identified by prediction tools.
PROTOCOL TABLE (as described by Inglese et al., 2007)
SEQUENCE No. (e.g., 1, 2, 3, etc.); […] (e.g., enzyme, Incubation, Reagent, etc.); VALUE; DESCRIPTION
1; NDM-1; 4 uL of 3 nM enzyme in 50 mM HEPES (pH 7.0), 1 uM Zn2SO4, 0.01% Tween20; Use BioRaptr to dispense into Aurora black, clear bottom low base 1536-well plates
2; Compounds; 23 nL; Use Pin Tool (Wako) to transfer DMSO control and library compounds in DMSO
4; Reagent; 2 uL of 50 uM nitrocefin
6; Detector; Absorbance at 485 nm (bandwidth = 5 nm, 25 flashes/well) on Tecan Infinity […]
6; Default reader settings were applied for absorbance read at 485 nm, bandwidth = 5 nm, 25 flashes/well. […]
Yasgar A, Shinn P, Jadhav A, Auld D, Michael S, Zheng W, Austin CP, Inglese J, Simeonov A. 2008. Compound Management for Quantitative High-Throughput Screening. […]

[2] = qHTS drug screen for cell cycle checkpoint inhibitors in PARPi-resistant BRCA-mutant ovarian cancer cell lines. (AID 1963452; calls by dose curve); settings: PEO1/OlaR viability, CellTiter-Glo luminescence, 96 h, stronger effect = lower value
How it was run: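 PEO1, PEO4 and PEO1/OlaR ovarian cancer cells, 600 per well, exposed 96 h at 37C to a dilution series. Viability read by CellTiter-Glo luminescence, normalized to DMSO and empty wells; activity summarized as Z-AUC.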

[3] = qHTS profiling for inhibitors of Plasmodium falciparum proliferation (AID 504749); also: potency is read from the fitted curve at half-maximal effect; nearly all actives have a fitted effect of over 60% in size; settings: P. falciparum in erythrocytes, SYBR Green DNA, 72 h
How it was run: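 Parasite proliferation within erythrocytes, 72 h exposure. Endpoint: SYBR Green I fluorescence after overnight lysis at room temperature. Controls: 0.29 uM artemisinin, DMSO.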

[4] = molecular target: Glutathione peroxidase 1 (Homo sapiens) (UniProt P07203); assay: Primary qHTS Assay for Inhibitors of Recombinant Selenoprotein Glutathione Peroxidase 1 (GPX1) (AID 1845191); also: nearly all actives have a fitted effect of over 65% in size; as to activity, negative = inhibition: % is scaled to controls: 0 for no effect and ±100 for the full control effect
Chain of Glutathione peroxidase 1 (Homo sapiens) (P07203 whole entry, looked up): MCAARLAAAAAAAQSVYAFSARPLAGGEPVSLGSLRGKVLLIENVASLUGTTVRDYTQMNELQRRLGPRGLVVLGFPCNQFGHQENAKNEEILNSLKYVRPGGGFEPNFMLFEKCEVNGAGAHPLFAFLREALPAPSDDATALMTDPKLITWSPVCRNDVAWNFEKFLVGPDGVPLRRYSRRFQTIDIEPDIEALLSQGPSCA
How it was run: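 Recombinant GPX1 (10 nM final) was preincubated with compound for 30 min at room temperature, then reacted with 1 mM GSH, 0.5 mM CHP, 0.5 mM NADPH and 100 nM glutathione reductase; NADPH fluorescence (340/450 nm) was read at 0 and 15 min.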

[5] = molecular target: Phospholipid hydroperoxide glutathione peroxidase GPX4 (Homo sapiens) (UniProt P36969); assay: Primary qHTS Assay for Inhibitors of Recombinant Selenoprotein Glutathione Peroxidase 4 (GPX4) (AID 1845192); also: series mostly up to about 50 µM; % is scaled to controls: 0 for no effect and ±100 for the full control effect; nearly all actives have a fitted effect of over 65% in size
Chain of Phospholipid hydroperoxide glutathione peroxidase GPX4 (Homo sapiens) (P36969 whole entry, looked up): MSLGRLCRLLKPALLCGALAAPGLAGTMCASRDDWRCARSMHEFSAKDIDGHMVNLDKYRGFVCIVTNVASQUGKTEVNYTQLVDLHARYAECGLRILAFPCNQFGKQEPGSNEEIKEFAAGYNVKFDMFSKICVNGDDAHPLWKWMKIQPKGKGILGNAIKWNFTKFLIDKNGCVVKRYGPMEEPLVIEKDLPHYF
How it was run: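 GR-coupled readout: 100 nM GR, 1 mM GSH, 0.5 mM NADPH; NADPH fluorescence (ex 340/em 450 nm) read at t=0 and after 15 min RT. GPX4 200 nM, preincubated 30 min with compound; substrate 0.5 mM CHP.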

[6] = molecular target: Luciferin 4-monooxygenase (Photinus pyralis) (UniProt P08659); assay: Primary firefly luciferase (FLuc) qHTS assay for identification of artifact compounds. (AID 1845220); also: nearly all actives have a fitted effect of over 60% in size;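 as to activity change, negative = inhibition: series mostly up to about 54 µM; plate controls were DMSO vehicle for no effect and no enzyme for full effect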
How it was run: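 qHTS, 15 min compound preincubation with substrate (10 uM luciferin, 10 uM ATP) at RT, then 10 nM FLuc; 5 min; luminescence; % inhibition vs no-enzyme/DMSO controls, 4-parameter Hill fit.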

[7] = Primary fluorescence-based thiol-reactive (MSTI) qHTS assay for identification of artifact compounds. (AID 1845221); also: nearly all actives have a fitted effect of over 65% in size; also: potency is read from the fitted curve at half-maximal effect;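 as to activity change, negative = thiol reactive: series mostly up to about 54 µM; thiol-reactive compounds lower the probe fluorescence signal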
How it was run: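 Curve-fitted percent inhibition (4-parameter Hill) derived from fluorescence, Ex 525/Em 598 nm, scaled with Acetyl-MSTI and MSTI; 1 h incubation at room temperature.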

[8] = test system: Nanoluciferase (engineered Oplophorus gracilirostris luciferase); assay: Primary Nanoluciferase (NLuc) qHTS assay for identification of artifact compounds. (AID 1845222);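 also: series mostly up to about 54 µM; 0% = DMSO and -100% = no enzyme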
How it was run: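 Luminescence read-out of secreted NLuc in S16 cell conditioned medium (1:55); compounds tested with 15 min RT preincubation, then Nano-Glo substrate 1:100, 5 min. % inhibition vs no-enzyme and DMSO controls, 4-parameter Hill fit.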

CC[C@]1(O)CC2CN(CCc3c([nH]c4ccccc34)[C@@](C(=O)OC)(c3cc4c(cc3OC)N(C)[C@H]3[C@@](O)(C(=O)OC)[C@H](OC(C)=O)[C@]5(CC)C=CCN6CC[C@]43[C@@H]65)C2)C1 (stereo partly specified)
-0.893: Z-AUC ([2]; measured here: PEO4 Z-AUC)
-1.01: Z-AUC ([2]; measured here: PEO1 parental Z-AUC)
inactive: outcome [1] | Z-AUC [2] -0.152
active: Potency ([3]; parasite line A) 2.51 µM | Potency ([3]; parasite line B) 3.98 µM

C[C@H](CCC(=O)O)[C@H]1CC[C@H]2[C@@H]3C[C@H](O)[C@@H]4C[C@H](O)CC[C@]4(C)[C@H]3CC[C@]12C
inactive: Potency [4] | Potency [5] | Potency [6] | Potency [7] | Potency [8]

C=CC1C(OC2OC(CO)C(O)C(O)C2O)OC=C(C(=O)OC)C1CC1CC(=O)CC(CCc2ccc(O)cc2)O1 (stereo unspecified)
inactive: Potency [4] | Potency [5] | Potency [6] | Potency [7] | Potency [8]

C=C1C[C@]23C[C@H]1CC[C@H]2[C@@]1(C)CCC[C@@]2(C)C(=O)O[C@@H]([C@@H]3O)[C@@H]12
inactive: Potency [4] | Potency [5] | Potency [6] | Potency [7] | Potency [8]

COC1C(=O)CCC2(CO2)C1(O)C1(C)OC1CC=C(C)C (stereo unspecified)
active: Potency [7] 11.9 µM
inactive: Potency [4] | Potency [5] | Potency [6] | Potency [8]

COc1ccc(CC2NCCc3c2[nH]c2ccc(C)cc32)cc1OC (stereo unspecified)
inactive: Potency [4] | Potency [5] | Potency [6] | Potency [7] | Potency [8]

COCCOc1cnc2ccn([C@H](C)c3nnc4c(F)cc(-c5cnn(C)c5)cn34)c(=O)c2c1
inactive: Potency [4] | Potency [5] | Potency [6] | Potency [7] | Potency [8]

CC1=CC2C(CC1OC1OC(CO)C(O)C(O)C1O)C(C)CC(=O)C2C(C)C (stereo unspecified)
active: Potency [7] 3.69 µM
inactive: Potency [4] | Potency [5] | Potency [6] | Potency [8]

CC1OC(OC2C(C)OC(OC3C(O)C(CO)OC(O[C@H]4CC[C@@]5(C)C(CC[C@]6(C)C5CC=C5C7[C@@H](C)[C@H](C)CC[C@]7(C(=O)O)CC[C@]56C(=O)O)C4(C)C)C3O)C(O)C2O)C(O)C(O)C1O (stereo partly specified)
inactive: Potency [4] | Potency [5] | activity change, negative = inhibition [6] 1.66% [at 11.6 µM] | activity change, negative = thiol reactive [7] 65.9% [at 11.5 µM] | activity, negative = inhibition [8] -3.75% [at 11.6 µM]

C=C1C(=O)OC2/C=C(\CO)CC/C=C(\C=O)CC(OC(=O)CC(C)C)C12 (stereo unspecified)
inactive: Potency [4] | Potency [5] | Potency [6] | Potency [8]
active: Potency [7] 16.5 µM

Cc1cc2c(F)c(Oc3ncnn4cc(OCC(C)O)c(C)c34)ccc2[nH]1 (stereo unspecified)
inactive: Potency [4] | Potency [5] | Potency [6] | Potency [7] | Potency [8]

COC1CC(O[C@H]2CC[C@@]3(C)C(=CC[C@]4(O)C3[C@H](OC(C)=O)[C@@H](OC(=O)c3ccccc3)[C@]3(C)[C@@H](C(C)=O)CC[C@@]34O)C2)OC(C)C1OC1CC(OC)C(OC2CC(OC)C(OC3OC(C)C(OC4OC(CO)C(O)C(O)C4O)C(OC)C3O)C(C)O2)C(C)O1 (stereo partly specified)
inactive: outcome [4] inactive [at 9.52 µM] | activity change, negative = inhibition [5] -9.45% [at 9.73 µM] | outcome [6] inactive [at 11.6 µM] | activity change, negative = thiol reactive [7] 29.9% [at 11.5 µM] | activity, negative = inhibition [8] 2.42% [at 11.6 µM]

COC(=O)C[C@H]1[C@]2(C)C3=C(C)[C@H](c4ccoc4)C[C@H]3O[C@@H]2[C@H](OC(C)=O)C2[C@](C)(C(=O)OC)C=CC(=O)[C@@]21C (stereo partly specified)
inactive: Potency [4] | Potency [5] | Potency [6] | Potency [8]
active: Potency [7] 13 µM

CC(=O)OC[C@H]1O[C@H](O[C@]2(CO)O[C@H](CO)[C@@H](OC(=O)/C=C/c3ccccc3)[C@@H]2O)[C@H](O)[C@@H](O)[C@@H]1O
active: Potency [7] 4.62 µM
inactive: Potency [4] | Potency [5] | Potency [6] | Potency [8]

C=C1C(=O)OC2CC(C)=C(C(C)CCCO)C(O)C12 (stereo unspecified)
active: Potency [7] 5.97 µM
inactive: Potency [4] | Potency [5] | Potency [6] | Potency [8]

COc1cccc(C(=O)N2CCN(C(=O)COc3cccc(C)c3)CC2)c1OC
inactive: Potency [4] | Potency [5] | Potency [6] | Potency [7] | Potency [8]

CC1(C)CCC2(C(=O)OC3OC(CO)C(O)C(O)C3O)CCC3(C)C(=CCC4C5(C)CCC(OC6OC(C(=O)O)C(OC7OC(CO)C(O)C(O)C7O)C(OC7OC(CO)C(O)C(O)C7O)C6O)C(C)(C)C5CCC43C)C2C1 (stereo unspecified)
inactive: Potency [4] | Potency [5] | activity change, negative = inhibition [6] -0.248% [at 11.6 µM] | activity change, negative = thiol reactive [7] 123% [at 11.5 µM] | activity, negative = inhibition [8] 1.02% [at 11.6 µM]

C=C(C(=O)O)C1CCC2(C)CCC(O)C(=C)C2C1 (stereo unspecified)
inactive: Potency [4] | Potency [5] | Potency [6] | Potency [8]
active: Potency [7] 13.4 µM
